According to PubChem BioAssay (NCATS):
Results filed as inconclusive are left out. Activity calls are given as the source filed them. Calls come from the whole dose curve; as a rule, active = well fitted curve in the direction sought with a large enough effect; inconclusive = small, poorly fitted or top-dose-only effect, or another doubt; inactive = no such curve, though single readings can be large; an effect the other way counts as inactive or inconclusive.

Key:
MCC-13 = test: qHTS assay to identify novel small-molecules to repurpose for Merkel cell carcinoma treatment (AID 1296009); settings: MCC and control cell lines, CellTiter-Glo viability, 72 h; series mostly up to 46 µM; note: nearly all actives have a fitted effect of over 60% in size
Procedure, shortened: (§1)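 Cell viability, measured as CellTiter-Glo luminescence, was normalized between DMSO and no-cell wells. The cells had been exposed to 8- or 11-point compound dilutions for 72 hr at 37 degree celsius.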

MCC-26 = test: as above; settings: MCC and control cell lines, CellTiter-Glo viability, 72 h; series mostly up to 46 µM
Procedure, shortened: as §1

MKL-1 = test: as above; settings: MCC and control cell lines, CellTiter-Glo viability, 72 h; series mostly up to 46 µM
Procedure, shortened: as §1

MKL-2 = test: as above; settings: MCC and control cell lines, CellTiter-Glo viability, 72 h; series mostly up to 46 µM
Procedure, shortened: as §1

UISO = test: as above; settings: MCC and control cell lines, CellTiter-Glo viability, 72 h; series mostly up to 46 µM
Procedure, shortened: as §1

WaGa = test: as above; settings: MCC and control cell lines, CellTiter-Glo viability, 72 h; series mostly up to 46 µM
Procedure, shortened: as §1

C33A = test: Primary qHTS to identify gynecologic anti-cancer compounds using libraries of approved drugs and bioactive compounds (AID 1345084); settings: Gynecologic cancer cell panel viability, ATPlite luminescence, 48 h; series mostly up to 57.5 µM; note: nearly all actives have a fitted effect of over 55% in size
Procedure, shortened: (§2)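 ATP-based viability (ATPlite), 1,000 cells/well, 16 h pre-incubation, 48 h compound at 37 C, 5% CO2, 15 min RT before read.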

CAOV3 = test: as above; settings: Gynecologic cancer cell panel viability, ATPlite luminescence, 48 h; series mostly up to 57.5 µM
Procedure, shortened: as §2

CASKI = test: as above; settings: Gynecologic cancer cell panel viability, ATPlite luminescence, 48 h; series mostly up to 57.5 µM
Procedure, shortened: as §2

Es-2 = test: as above; settings: Gynecologic cancer cell panel viability, ATPlite luminescence, 48 h; series mostly up to 57.5 µM
Procedure, shortened: as §2

HeLa = test: as above; settings: Gynecologic cancer cell panel viability, ATPlite luminescence, 48 h; series mostly up to 57.5 µM
Procedure, shortened: as §2

Hek293T = test: as above; settings: Gynecologic cancer cell panel viability, ATPlite luminescence, 48 h, control line for the selectivity index; series mostly up to 57.5 µM
Procedure, shortened: as §2

JEG-3 = test: as above; settings: Gynecologic cancer cell panel viability, ATPlite luminescence, 48 h; series mostly up to 57.5 µM
Procedure, shortened: as §2

OV90 = test: as above; settings: Gynecologic cancer cell panel viability, ATPlite luminescence, 48 h; series mostly up to 57.5 µM
Procedure, shortened: as §2

PA-1 = test: as above; settings: Gynecologic cancer cell panel viability, ATPlite luminescence, 48 h; series mostly up to 57.5 µM
Procedure, shortened: as §2

SKOV3 = test: as above; settings: Gynecologic cancer cell panel viability, ATPlite luminescence, 48 h; series mostly up to 57.5 µM
Procedure, shortened: as §2

Tov-21-G = test: as above; settings: Gynecologic cancer cell panel viability, ATPlite luminescence, 48 h; series mostly up to 57.5 µM
Procedure, shortened: as §2

Tov112D = test: as above; settings: Gynecologic cancer cell panel viability, ATPlite luminescence, 48 h; series mostly up to 57.5 µM
Procedure, shortened: as §2

NIH3T3 = test: qHTS assay to identify novel small-molecules to repurpose for Merkel cell carcinoma treatment (AID 1296009); settings: MCC and control cell lines, CellTiter-Glo viability, 72 h; at 44.8 µM (top of the series) unless noted; note: nearly all actives have a fitted effect of over 60% in size
Procedure, shortened: as §1

Measured: Potency

O=c1[nH]c(=O)c2ccccc2o1
not listed: NIH3T3
inactive: all other assays above

CC(=O)NCc1c(I)c(NC(C)=O)c(I)c(C(=O)O)c1I
not listed: NIH3T3
inactive: all other assays above

C[n+]1ccccc1/C=N/O
not listed: CAOV3 | PA-1
inactive: all other assays above
